Anthrax LF inh2: anthrax lethal factor protease inhibition | P15917 | multiplex microsphere protease cleavage assay, LF | inhibition, % at 10 µM | 360,000 tested, 0.12% active | AID 588501; also: plate controls were buffer without enzyme for full effect and enzyme alone for no effect
BJeLR lethal: BJeLR cell viability loss. 300,000 tested, 0.17% active. inhibition, % (test concentration not listed). BJeLR (HRASV12) viability, CellTiter-Glo ATP luminescence, 48 h; in the data active = inhibition above about 50%; inconclusive = no clear call, values can overlap the other calls
Autofluor counter: compound fluorescence in toxin protease inhibitor counterscreen | 360,000 tested, 3.1% active | AID 624483 | compound autofluorescence counterscreen, microsphere flow cytometry; stronger effect = higher value | fluorescence intensity (no concentration beside the values); in the data active = fluorescence intensity above about 16000; inconclusive = no clear call, values can overlap the other calls
BoNT-A LC inh2: inhibitors of Botulinum neurotoxin A light chain protease; multiplex microsphere protease substrate cleavage, flow cytometry; inhibition, % at 10 µM; 360,000 tested, 0.17% active; also: plate controls were buffer without enzyme for full effect and enzyme alone for no effect
BoNT F protease: blocks Botulinum neurotoxin F light chain protease; inhibition, % at 10 µM; Multiplex microsphere protease cleavage assay, flow cytometry; AID 588497; 360,000 tested, 0.22% active; in the data active = inhibition above about 35%, passing the limit was not always enough; inconclusive = no clear call, values can overlap the other calls; also: plate controls were buffer without enzyme for full effect and enzyme alone for no effect
* hit, by the source's call; ? = inconclusive; . = no result shown; ! = not active in a repeat. Hits are enriched below; roughly 3.5% of the tested compounds scored in any of these assays. Rule as the data show it, unless noted: active = inhibition above about 30%; inconclusive = no clear call, values can overlap the other calls; inactive = below that.

SMILES	Anthrax LF inh2	BJeLR lethal	Autofluor counter	BoNT-A LC inh2	BoNT F protease
COc1cccc(C(=O)C2CN(c3ccccc3)CC2c2ccc(Cl)cc2)c1 (stereo unspecified)	-4	-1	21602*	-2	-5
CCn1c(SCc2nc3ccccc3c(=O)[nH]2)nnc1-c1cccnc1	1	-4	23337*	?	1
COC(=O)c1nn(-c2ccc(C)cc2)c2nnc(Cc3ccccc3)c(=O)n12	0	2	7566	0	-2
CCOC(=O)[C@]12CCC=C1N(Cc1cccc3ccccc13)C(=O)[C@H](CC(=O)N1CCSCC1)C2	7	.	6026	1	0
COc1ccc(-n2c(COc3ccc(C)cc3)nnc2SCc2ccc(C#N)cc2)cc1	-2	3	19083*	1	-1
CCOc1cccc(OCCNC2CCCC2)c1	5	3	3611	0	5
CC(C)(C)C1CCC(=NNc2ncc(C(F)(F)F)cc2Cl)CC1 (stereo unspecified)	-1	-2	22794*	?	-2
COC(=O)CSc1nc(C)c(C(C)=O)cc1C#N	0	1	20891*	?	4
COc1ccc(CCNC(=O)C2CC(=O)N(C3CCCCCCC3)C2)cc1OC (stereo unspecified)	-2	5	24165*	-3	-3
CS(=O)(=O)NCCSCc1ccccc1	-1	0	4466	0	-6
COc1cccc(Nc2cc(C)nc3ccccc23)c1	1	15	20171*	?	0
CCOC(=O)c1c(-n2c(C)cc(C=O)c2C)sc2c1CCCC2	-4	5	22089*	0	0
CCOC(=O)CSc1nc2c(c(=O)[nH]c(=O)n2C)n1C/C=C(/C)Cl	-3	-5	24116*	?	0
CC(=NC1CC1)C1=C(O)c2ccccc2C1=O	-2	-2	22929*	?	0
O=S(=O)(c1ccc(Cl)cc1)N1CCCc2ccccc21	-5	-1	3196	0	-13
C=CCN=C(NC#N)SCC(=O)c1cccc(OC)c1	-2	6	22163*	?	-8
CS(=O)(=O)N1CCN(C(=O)c2c(F)cccc2F)CC1	-1	6	23941*	-1	-3
COC(=O)c1cnn(C(=O)c2ccccc2Br)c1N	-4	-4	22952*	-1	-4
Cc1ccc(Cn2ccc(NC(=O)c3cc(-c4ccco4)on3)n2)cc1	-6	7	21800*	6	5
C=CCn1c(SCc2c(C)noc2C)nc2sc3c(c2c1=O)CCCCC3	-1	-5	24051*	-2	-6
O=C(Nc1ccc(N2CCOCC2)nc1)c1ccc(Cl)cc1	-1	8	22714*	0	-1
Cc1occc1-c1nnc(SCC(=O)Nc2nc3ccccc3s2)o1	-2	13	19093*	1	0
Cc1cc(C)c(C#N)c(SCc2ccccc2)n1	-11	-4	2419	0	8
O=C(Nc1ccccc1C(=O)N1CCCCC1)C1CCCCC1	0	-7	22702*	-2	-1
CC(C)c1ccc(NC(=O)C2(C)Cc3c(-c4cccc(C(F)(F)F)c4)ccnc3O2)cc1 (stereo unspecified)	-7	.	4143	0	-11
SMILES	Anthrax LF inh2	BJeLR lethal	Autofluor counter	BoNT-A LC inh2	BoNT F protease
COc1ccc(-c2nnn(CC(=O)N(CC(=O)NCCC(C)C)c3ccccc3)n2)cc1OC	3	-7	21028*	3	5
CCN(CC)S(=O)(=O)c1cccc(S(=O)(=O)c2cccc(S(=O)(=O)N(CC)CC)c2)c1	-5	8	22967*	?	0
CCc1nnc(NC(=O)CSc2nnc(-c3ccccc3O)n2CC)s1	0	7	25104*	-4	-3
O=C(NCc1ccccn1)c1ccc(Cl)cc1Cl	-3	-2	18047*	7	8
CN(C)c1ccc(-c2sc(Nc3ccccc3)n[n+]2-c2ccc(F)cc2)cc1	26	12	10058	8	10
COc1ccc(/C(O)=C/Sc2nnc(Cc3ccccc3)o2)cc1	-6	-3	24165*	-2	-4
Cn1nc(-c2ccccc2)c(CSc2ccccc2Cl)c1Cl	-3	4	10460	-2	25
NNC(=O)c1ccc2[nH]c3c(c2c1)CCCC3	2	-6	4272	-1	-3
Cc1ccc(-c2c3c([nH]c(=S)c2C#N)CCCC3)o1	0	0	24820*	?	-9
Cc1nc2ccc(NC(=O)c3cccc(C(F)(F)F)c3)cc2o1	0	0	22143*	0	0
Cc1csc(-c2ccc3cc(Cl)cc(Cl)c3n2)n1	5	.	6310	1	-10
C=CCc1cc(OC)ccc1OCC(O)CN1CCN(c2ccc(OC)cc2)CC1 (stereo unspecified)	-2	-3	22414*!	?	-13
CCCn1nnnc1NC(=O)c1cc(Cl)ccc1Cl	-3	1	9391	-1	6
CC1(C)Nc2ccccc2N(Cc2ccc([N+](=O)[O-])cc2)C1=O	-1	14	1937	0	-4
CC(=O)Nc1ccc(CNc2nc3cc(-c4ccc(F)cc4)sc3c(=O)n2C)cc1	5	.	3639	0	-6
CCc1nnc2sc(-c3ccc(NC(=O)c4ccco4)cc3)nn12	-1	4	16661*	-2	-3
COc1ccc(N(CC(=O)NCC2CCCO2)S(=O)(=O)c2ccc(C)cc2)cc1OC (stereo unspecified)	0	-1	16225*	0	-1
O=C(NC1CCCC1)C1(c2ccccc2)CCN(S(=O)(=O)c2ccccc2)CC1	-1	13	24081*	?	-4
COc1cccc(NS(=O)(=O)c2ccc(S(=O)(=O)N3CCOCC3)cc2)c1	-2	-7	17066*	-3	-6
CCN(CC(=O)Nc1c(F)cccc1F)C(=O)c1cc2ccccc2oc1=O	1	-5	5668	1	8
CC(=O)Nc1ccc(OCCOc2ccc(NC(C)=O)cc2)cc1	-5	2	3946	-3	13
CCOC(=O)c1nn(-c2ccc(Br)cc2)cc1C(=O)c1cccc2ccccc12	2	-2	20527*	-2	-4
O=C(CNC(=O)c1ccccc1C(=O)O)c1ccccc1	3	19	22929*	0	3
Cc1cc(N(CN2CCCC2=O)C(=O)c2ccc(F)cc2)no1	-2	2	20214*	0	0
CCCOc1ccc(C(=O)N/N=C/c2c[nH]c3ccc(Br)cc23)cc1	2	2	3169	-1	-3
CCOC(=O)C1CCN(c2c(NCCCN(CC)c3ccccc3)c(=O)c2=O)CC1	0	1	21430*	?	-1
CCOC(=O)NC1(NC(C)C)Oc2ccccc2O1	-6	1	5640	-3	-45
COc1cc2cc(C(c3nnnn3Cc3ccc(F)cc3)N3CCCCCC3)c(=O)[nH]c2cc1OC (stereo unspecified)	5	.	18413*	?	0
CCOc1ccc(NC(=O)CN(C)C(=O)c2cc3c(s2)CCC(C)C3)cc1OCC (stereo unspecified)	4	.	6443	2	4

Source: PubChem BioAssay (several laboratories)
